According to PubChem BioAssay (EPA / NIEHS):
Calls of active or inactive are those of the source. How the source made its calls: active means hit-call score of the fitted dose curve at least 0.9, where 1 is the maximum; inactive means score below 0.9.

Assays:
[1] = read-out: Transforming growth factor beta 1 (TGFb1), TGFB1 (gene 7040); assay: BSK_KF3CT_TGFb1: BioMAP Diversity Plus: KF3CT Assay for Transforming growth factor beta 1 (TGFb1) Biomarker Activity (AID 2283072); conditions: primary human keratinocytes with fibroblasts; actives raise or lower the signal
Procedure, shortened: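 Primary human skin cells (keratinocytes, foreskin fibroblasts) were co-cultured, exposed to test chemical and sampled at 24 h. TGF-b1 levels were measured by ELISA and fitted bidirectionally relative to DMSO.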

[2] = read-out: C-C motif chemokine 2 (Homo sapiens) (UniProt P13500); assay: BSK_KF3CT_MCP1: BioMAP Diversity Plus: KF3CT Assay for Monocyte Chemoattractant Protein 1 (MCP1/CCL2) Biomarker Activity (AID 2283073); conditions: primary human keratinocytes with fibroblasts; actives raise or lower the signal
Procedure, shortened: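 Human keratinocyte–foreskin fibroblast co-culture; MCP-1 measured by ELISA 24 h after dosing. Bidirectional fit vs DMSO; cytotoxicity tracked by SRB total protein in parallel cultures.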

[3] = read-out: Matrix Metallopeptidase 9 (MMP9), MMP9 (gene 4318); assay: BSK_KF3CT_MMP9: BioMAP Diversity Plus: KF3CT Assay for Matrix Metallopeptidase 9 (MMP9) Biomarker Activity (AID 2283074); conditions: primary human keratinocytes with fibroblasts; actives raise or lower the signal;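 on AC50: MMP9 protein level quantified by ELISA in the co-culture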
Procedure, shortened: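 Human keratinocyte/foreskin fibroblast co-culture; compound added; 24 h; MMP-9 by ELISA; bidirectional fit vs DMSO baseline.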

[4] = read-out: urokinase plasminogen activator (uPA), PLAU (gene 5328); assay: BSK_KF3CT_uPA: BioMAP Diversity Plus: KF3CT Assay for urokinase plasminogen activator (uPA) Biomarker Activity (AID 2283075); conditions: primary human keratinocytes with fibroblasts; actives raise or lower the signal
Procedure, shortened: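 ELISA readout of uPA, analyzed for signal gain or loss relative to DMSO, from a human primary keratinocyte–foreskin fibroblast co-culture measured 24 h after chemical treatment.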

CD40, CD40 (gene 958) [5] = assay: BSK_LPS_CD40: BioMAP Diversity Plus: LPS Assay for CD40 Biomarker Activity (AID 2283076); conditions: primary human HUVEC with PBMC; actives raise or lower the signal
Procedure, shortened: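 HUVEC plus PBMC co-culture stimulated with LPS; CD40 quantified by ELISA 24 h after compound dosing. Fitting was bidirectional relative to DMSO. SRB staining of parallel cultures flagged overt cytotoxicity.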

[6] = read-out: E-selectin (Homo sapiens) (UniProt P16581); assay: BSK_LPS_Eselectin: BioMAP Diversity Plus: LPS Assay for Eselectin Biomarker Activity (AID 2283077); conditions: primary human HUVEC with PBMC; actives raise or lower the signal
Procedure, shortened: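 Human umbilical vein endothelial cells co-cultured with PBMC under LPS stimulation; cell-surface E-selectin measured by ELISA 24 h after dosing. Change in either direction versus DMSO, with SRB total-protein staining in parallel cultures for cytotoxicity.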

[7] = read-out: Interleukin-8 (IL8), CXCL8 (gene 3576); assay: BSK_LPS_IL8: BioMAP Diversity Plus: LPS Assay for Interleukin-8 (IL8) Biomarker Activity (AID 2283078); conditions: primary human HUVEC with PBMC; actives raise or lower the signal
Procedure, shortened: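 Human umbilical vein endothelial cells co-cultured with PBMC, LPS-stimulated, exposed to compound for 24 h. IL-8 quantified by ELISA; fitted in both directions against DMSO, with SRB total-protein staining of parallel cultures for cytotoxicity.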

[8] = BSK_LPS_SRB: Viability Assessment in the BioMAP Diversity Plus: LPS Assay (AID 2283079); conditions: primary human HUVEC with PBMC;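 further: total protein by sulforhodamine B absorbance as a cytotoxicity measure; measured one day after compound addition; fitted in both directions against DMSO so loss or gain of signal counts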
Procedure, shortened: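 Co-culture of human umbilical vein endothelial cells and PBMC, read 24 h after dosing. Total protein by 0.1% SRB staining after 10% TCA fixation, absorbance at 560 nm; bidirectional fit against DMSO.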

[9] = read-out: Interleukin-1 alpha (IL1a), IL1A (gene 3552); assay: BSK_LPS_IL1a: BioMAP Diversity Plus: LPS Assay for Interleukin-1 alpha (IL1a) Biomarker Activity (AID 2283080); conditions: primary human HUVEC with PBMC; actives raise or lower the signal
Procedure, shortened: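 Human umbilical vein endothelial cells co-cultured with PBMC and stimulated with LPS; IL-1a measured by ELISA 24 h after dosing. Bidirectional fitting against DMSO; cytotoxicity checked by SRB staining in parallel cultures.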

[10] = read-out: Monocyte Chemoattractant Protein-1 (MCP1), CCL2 (gene 6347); assay: BSK_LPS_MCP1: BioMAP Diversity Plus: LPS Assay for Monocyte Chemoattractant Protein-1 (MCP1) Biomarker Activity (AID 2283081); conditions: primary human HUVEC with PBMC; actives raise or lower the signal
Procedure, shortened: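 Human umbilical vein endothelial cells co-cultured with PBMC, LPS-stimulated; secreted MCP-1 measured by ELISA 24 h after compound addition. Bidirectional curve fitting against DMSO baseline; SRB total-protein staining in parallel cultures for cytotoxicity.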

[11] = BSK_LPS_PGE2: BioMAP Diversity Plus: LPS Assay for Prostaglandin E2 (PGE2) Biomarker Activity (AID 2283082); conditions: primary human HUVEC with PBMC; actives raise or lower the signal
Procedure, shortened: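 LPS-activated HUVEC/PBMC co-culture; cmpd dosed, 24 h; PGE2 by ELISA; bidirectional fit vs DMSO; SRB (0.1%, TCA-fixed, 560 nm) in parallel plates for overt cytotox.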

[12] = read-out: Macrophage colony-stimulating factor (MCSF), CSF1 (gene 1435); assay: BSK_LPS_MCSF: BioMAP Diversity Plus: LPS Assay for Macrophage colony-stimulating factor (MCSF) Biomarker Activity (AID 2283083); conditions: primary human HUVEC with PBMC; actives raise or lower the signal
Procedure, shortened: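 HUVEC–PBMC co-culture, M-CSF measured by ELISA 24 h after chemical dosing. Fitted in both directions relative to DMSO as negative control; overt cytotoxicity assessed by SRB total-protein staining in parallel cultures.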

[13] = read-out: Tissue Factor, F3 (gene 2152); assay: BSK_LPS_TissueFactor: BioMAP Diversity Plus: LPS Assay for Tissue Factor Biomarker Activity (AID 2283084); conditions: primary human HUVEC with PBMC; actives raise or lower the signal
Procedure, shortened: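 Human umbilical vein endothelial cells co-cultured with PBMC were dosed with compound. Cell-surface CD142 was measured by ELISA 24 h later. Activity was fitted bidirectionally against DMSO, with SRB total-protein staining in parallel cultures for cytotoxicity.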

[14] = read-out: Tumor necrosis factor (Homo sapiens) (UniProt P01375); assay: BSK_LPS_TNFa: BioMAP Diversity Plus: LPS Assay for Tumour Necrosis Factor alpha (TNFa) Biomarker Activity (AID 2283085); conditions: primary human HUVEC with PBMC; actives raise or lower the signal
Procedure, shortened: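 Read-out is ELISA of TNFa in primary human endothelial cell–PBMC co-cultures at 24 h after compound. Activity in either direction was fitted against DMSO.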

CD38, CD38 (gene 952) = assay: BSK_SAg_CD38: BioMAP Diversity Plus: SAg Assay for CD38 Biomarker Activity (AID 2283087); conditions: primary human HUVEC with PBMC; actives raise or lower the signal
Procedure, shortened: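 Human HUVEC plus PBMC co-culture stimulated with superantigen; CD38 measured by ELISA 24 h after chemical dosing. Fluorescence read-out, bidirectional fit against DMSO; cytotoxicity tracked in parallel by SRB and Alamar Blue.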

CD40, CD40 (gene 958) [15] = assay: BSK_SAg_CD40: BioMAP Diversity Plus: SAg Assay for CD40 Biomarker Activity (AID 2283088); conditions: primary human HUVEC with PBMC; actives raise or lower the signal
Procedure, shortened: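 HUVEC plus PBMC co-culture, superantigen-activated, with CD40 read by ELISA 24 h after dosing. Curves fitted in both directions against DMSO. Overt cytotoxicity checked by parallel SRB total-protein staining.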

CD69, CD69 (gene 969) = assay: BSK_SAg_CD69: BioMAP Diversity Plus: SAg Assay for CD69 Biomarker Activity (AID 2283089); conditions: primary human HUVEC with PBMC; actives raise or lower the signal
Procedure, shortened: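 HUVEC co-cultured with PBMC were dosed with chemical, and CD69 was measured by ELISA with fluorescence read-out 24 h later. Bidirectional curve fitting used DMSO as negative control and activity baseline.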

[16] = read-out: Monocyte Chemoattractant Protein-1 (MCP1), CCL2 (gene 6347); assay: BSK_SAg_MCP1: BioMAP Diversity Plus: SAg Assay for Monocyte Chemoattractant Protein-1 (MCP1) Biomarker Activity (AID 2283090); conditions: primary human HUVEC with PBMC; actives raise or lower the signal
Procedure, shortened: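 MCP-1 levels in the endothelial–PBMC SAg co-culture were quantified by ELISA at 24 h post-dosing; both increases and decreases versus DMSO scored. Cytotoxicity monitored by SRB total protein in parallel cultures.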

[17] = read-out: E-selectin (Homo sapiens) (UniProt P16581); assay: BSK_SAg_Eselectin: BioMAP Diversity Plus: SAg Assay for Eselectin Biomarker Activity (AID 2283091); conditions: primary human HUVEC with PBMC; actives raise or lower the signal
Procedure, shortened: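 Human umbilical vein endothelial cells co-cultured with peripheral blood mononuclear cells, SAg system. E-selectin is measured by ELISA 24 h after dosing and fitted bidirectionally against DMSO. Cytotoxicity is checked by SRB staining of parallel cultures.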

[18] = read-out: Vascular cell adhesion molecule 1 (VCAM1), VCAM1 (gene 7412); assay: BSK_LPS_VCAM1: BioMAP Diversity Plus: LPS Assay for Vascular cell adhesion molecule 1 (VCAM1) Biomarker Activity (AID 2283086); conditions: primary human HUVEC with PBMC; actives raise or lower the signal
Procedure, shortened: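 HUVEC + PBMC co-culture, LPS system; compound 24 h; VCAM-1 by ELISA; bidirectional fit vs DMSO control; parallel SRB (0.1%, TCA-fixed, 560 nm) for cytotoxicity.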

Measured: AC50

Chain of E-selectin (Homo sapiens) (P16581 whole entry, looked up): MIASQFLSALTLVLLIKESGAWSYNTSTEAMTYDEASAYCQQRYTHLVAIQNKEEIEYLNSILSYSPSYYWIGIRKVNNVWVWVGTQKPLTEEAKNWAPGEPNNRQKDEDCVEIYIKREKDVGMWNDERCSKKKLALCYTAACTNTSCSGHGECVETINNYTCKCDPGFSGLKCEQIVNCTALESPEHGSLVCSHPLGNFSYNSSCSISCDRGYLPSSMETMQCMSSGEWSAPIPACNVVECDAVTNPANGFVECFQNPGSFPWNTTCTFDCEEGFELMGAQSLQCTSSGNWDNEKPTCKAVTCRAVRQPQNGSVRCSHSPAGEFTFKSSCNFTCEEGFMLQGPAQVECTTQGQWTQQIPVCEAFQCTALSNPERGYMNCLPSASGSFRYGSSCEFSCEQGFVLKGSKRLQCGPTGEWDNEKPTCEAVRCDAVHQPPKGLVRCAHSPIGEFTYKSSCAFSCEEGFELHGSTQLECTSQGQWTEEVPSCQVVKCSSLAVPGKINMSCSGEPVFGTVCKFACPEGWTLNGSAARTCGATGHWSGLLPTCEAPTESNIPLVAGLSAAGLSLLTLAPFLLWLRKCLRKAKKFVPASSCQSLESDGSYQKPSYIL
Chain of Tumor necrosis factor (Homo sapiens) (P01375 whole entry, looked up): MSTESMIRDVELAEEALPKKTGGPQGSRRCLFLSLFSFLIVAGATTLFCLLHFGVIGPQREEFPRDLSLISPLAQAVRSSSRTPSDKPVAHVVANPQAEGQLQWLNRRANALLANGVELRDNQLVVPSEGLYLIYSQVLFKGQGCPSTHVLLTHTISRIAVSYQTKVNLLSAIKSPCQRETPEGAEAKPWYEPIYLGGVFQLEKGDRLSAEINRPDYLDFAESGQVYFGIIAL

CS(=O)(=O)c1ccc([C@@H](C[C@H]2CCC(=O)C2)C(=O)Nc2cnccn2)cc1Cl
inactive: [1] | [2] | [3] | [4] | CD40, CD40 (gene 958) [5] | [6] | [7] | [8] | [9] | [10] | [11] | [12] | [13] | [14] | CD38, CD38 (gene 952) | CD40, CD40 (gene 958) [15] | CD69, CD69 (gene 969) | [16] | [17]

CCCCCCCCCCCCCCOS(=O)(=O)O
active: [1] 5.78 µM | [2] 8.92 µM | [3] 8.96 µM | [4] 9.42 µM | CD38, CD38 (gene 952) 20 µM
inactive: CD40, CD40 (gene 958) [5] | [6] | [7] | [8] | [9] | [10] | [12] | [13] | [14] | [18] | CD40, CD40 (gene 958) [15] | CD69, CD69 (gene 969) | [16] | [17]

CN(C)C(=O)NC1(c2ccccc2)CCN(CC[C@@]2(c3ccc(F)c(F)c3)CN(C(=O)c3ccccc3)CCO2)CC1
inactive: [1] | [2] | [3] | [4] | CD40, CD40 (gene 958) [5] | [6] | [7] | [8] | [9] | [10] | [12] | [13] | [14] | [18] | CD38, CD38 (gene 952) | CD40, CD40 (gene 958) [15] | CD69, CD69 (gene 969) | [16] | [17]

CC(C)c1cccc(C(C)C)c1
inactive: [1] | [2] | [3] | [4] | CD40, CD40 (gene 958) [5] | [6] | [7] | [8] | [9] | [10] | [11] | [12] | [13] | [14] | CD38, CD38 (gene 952) | CD40, CD40 (gene 958) [15] | CD69, CD69 (gene 969) | [16] | [17]

CCCCC(CC)CO (stereo not drawn)
inactive: [1] | [2] | [3] | [4] | CD40, CD40 (gene 958) [5] | [6] | [7] | [8] | [9] | [10] | [11] | [12] | [13] | [14] | CD38, CD38 (gene 952) | CD40, CD40 (gene 958) [15] | CD69, CD69 (gene 969) | [16] | [17]

Cc1cc(SC2=C(O)C[C@@](CCc3ccc(N)cc3)(C(C)C)OC2=O)c(C(C)(C)C)cc1CO
inactive: [1] | [2] | [3] | [4] | CD40, CD40 (gene 958) [5] | [6] | [7] | [8] | [9] | [10] | [11] | [12] | [13] | CD38, CD38 (gene 952) | CD40, CD40 (gene 958) [15] | CD69, CD69 (gene 969) | [16] | [17]
active: [14] 20 µM

Cc1occc(=O)c1O
inactive: [1] | [2] | [3] | [4] | CD40, CD40 (gene 958) [5] | [6] | [7] | [8] | [9] | [10] | [12] | [13] | [14] | [18] | CD38, CD38 (gene 952) | CD40, CD40 (gene 958) [15] | CD69, CD69 (gene 969) | [16] | [17]
